Measured values taken from PubChem BioAssay (NCI).
This is part of a sample that, as a whole, favours compounds with a hit. Of some 83,000 tested, about 20% had one in any assay.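 Testing used 96-well plates and a 48-hour single-concentration exposure. Example: -40 means 40% of the starting cells died.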 Active and inactive are the calls of the source. Rule for the calls: active = growth percent below 10; inactive = the rest.

What was measured:
Assay in all cases: NCI-60 one-dose screen, 48 h (100 = growth as untreated, 0 = no growth, -100 = all killed)
Conditions in all cases: 10 µM unless noted
HCT-15 colon = test system: HCT-15 colon
HT29 colon = test system: HT29 colon
SNB-75 CNS = test system: SNB-75 CNS
SNB-19 CNS = test system: SNB-19 CNS
U251 CNS = test system: U251 CNS
PC-3 prostate = test system: PC-3 prostate
SK-MEL-5 melanoma = test system: SK-MEL-5 melanoma
UACC-62 melanoma = test system: UACC-62 melanoma
SK-MEL-28 melanoma = test system: SK-MEL-28 melanoma
LOX IMVI melanoma = test system: LOX IMVI melanoma

Measured: growth

CCNC(=O)c1ccc2c(c1)nc(-c1ccc(Cl)cc1)n2-c1cc(C(C)(C)C)[nH]n1
inactive: HCT-15 colon 45.2% | HT29 colon 26% | SNB-75 CNS 34.2% | SNB-19 CNS 60.5% | U251 CNS 46.5% | PC-3 prostate 44% | SK-MEL-5 melanoma 11.5% | UACC-62 melanoma 38.6% | SK-MEL-28 melanoma 41.6%

O=C(Nc1ccc(-n2ccc3c(NC(=O)c4ccccc4)nccc32)cc1)c1ccc(N2CCOCC2)c(C(F)(F)F)c1
active: HT29 colon 2.44%
inactive: HCT-15 colon 20% | SNB-75 CNS 23.5% | SNB-19 CNS 44.6% | U251 CNS 14.4% | PC-3 prostate 35.7% | SK-MEL-5 melanoma 23.7% | UACC-62 melanoma 49.4% | SK-MEL-28 melanoma 25.3%

O=C1Nc2ccc(Br)cc2/C1=N/c1nc(-c2ccccc2)cs1
inactive: HCT-15 colon 94.9% | HT29 colon 91.7% | SNB-75 CNS 79% | SNB-19 CNS 96.2% | U251 CNS 92.9% | PC-3 prostate 62.3% | SK-MEL-5 melanoma 77.5% | UACC-62 melanoma 80.5% | SK-MEL-28 melanoma 95%

O=[N+]([O-])c1ccc(Sc2nc(Cl)nc(NC3CCCC3)n2)cc1
active: HCT-15 colon -92.4% [100 µM] | HT29 colon -72.6% [100 µM] | SNB-75 CNS -100% [100 µM] | SNB-19 CNS -95.5% [100 µM] | PC-3 prostate -89.5% [100 µM] | SK-MEL-5 melanoma -90.3% [100 µM] | UACC-62 melanoma -97.4% [100 µM] | LOX IMVI melanoma -87.9% [100 µM] | SK-MEL-28 melanoma -97.8% [100 µM]

Cc1ccc(OC2=C(C#N)C(=N)N3C(=NN2)Sc2c(C)ccc(C)c23)cc1
inactive: HCT-15 colon 104% | HT29 colon 116% | SNB-75 CNS 96.5% | SNB-19 CNS 118% | U251 CNS 103% | PC-3 prostate 82.4% | SK-MEL-5 melanoma 96.3% | UACC-62 melanoma 98.7% | SK-MEL-28 melanoma 106%

COc1cc2ncnc(Nc3ccc(S(=O)(=O)Nc4cc(C)on4)cc3)c2cc1OCCCN1CCN(c2ccc([N+](=O)[O-])cc2)CC1
inactive: HCT-15 colon 105% | HT29 colon 107% | SNB-75 CNS 91.9% | SNB-19 CNS 100% | U251 CNS 97.1% | PC-3 prostate 104% | SK-MEL-5 melanoma 111% | UACC-62 melanoma 94.4% | SK-MEL-28 melanoma 112%

CCOC(=O)C(Cc1ccccc1)n1c(O)c(/C=N/c2ncc(Cc3ccc(Cl)cc3Cl)s2)sc1=S (stereo not drawn)
active: HT29 colon -16.7% | U251 CNS 4.53% | PC-3 prostate -16.2% | SK-MEL-5 melanoma -3.04% | UACC-62 melanoma -0.818%
inactive: HCT-15 colon 10.5% | SNB-75 CNS 22% | SNB-19 CNS 19.3% | SK-MEL-28 melanoma 31.8%

COc1ccc(-n2nc(C(=O)Nc3ccc(F)cc3)nc2-c2cc(OC)c(OC)c(OC)c2)cc1
inactive: HCT-15 colon 82.2% | HT29 colon 95.8% | SNB-19 CNS 92.3% | PC-3 prostate 79.2% | SK-MEL-5 melanoma 80.3% | UACC-62 melanoma 83.7% | LOX IMVI melanoma 94.3% | SK-MEL-28 melanoma 119%

C=C1C(=O)O[C@H]2[C@H]1CC/C(COC(=O)NCc1cccc(OC)c1)=C\CC[C@@]1(C)O[C@@H]21
inactive: SNB-75 CNS 71.1% | SNB-19 CNS 69.9% | U251 CNS 39.4% | PC-3 prostate 40.1% | SK-MEL-5 melanoma 29.8% | UACC-62 melanoma 31.5% | SK-MEL-28 melanoma 22.5%
active: HCT-15 colon -3.38% | HT29 colon -29.9%

N/C(=N\O)c1ncc(-c2ccc(C(F)(F)F)cc2)c(NC2CCCCCC2)n1
inactive: SK-MEL-28 melanoma 10.3% [100 µM]
active: HCT-15 colon -62.4% [100 µM] | HT29 colon -91.6% [100 µM] | SNB-75 CNS -41.4% [100 µM] | SNB-19 CNS -12.7% [100 µM] | PC-3 prostate -88.9% [100 µM] | SK-MEL-5 melanoma -85.8% [100 µM] | UACC-62 melanoma -88.2% [100 µM] | LOX IMVI melanoma -73.5% [100 µM]

COc1cc2ccc(C(C)=O)cc2cc1OC
inactive: HCT-15 colon 97.3% | HT29 colon 112% | SNB-19 CNS 104% | PC-3 prostate 91.2% | SK-MEL-5 melanoma 96.5% | UACC-62 melanoma 89.4% | LOX IMVI melanoma 92.3% | SK-MEL-28 melanoma 131%

CCCCCCCC/C=C/CCCCCCCC1=NC(C)(C)CN1c1ccccc1
inactive: HCT-15 colon 80.5% | HT29 colon 66.8% | SNB-75 CNS 90% | SNB-19 CNS 87.8% | U251 CNS 84.5% | PC-3 prostate 64% | SK-MEL-5 melanoma 92.4% | UACC-62 melanoma 75.2% | SK-MEL-28 melanoma 103%

CS(=O)(=O)c1ccc(C(=O)N/N=C/c2cccc3ccccc23)cc1
inactive: HCT-15 colon 49.8% | HT29 colon 49.5% | SNB-75 CNS 89.7% | SNB-19 CNS 79.8% | U251 CNS 76.3% | PC-3 prostate 78.8% | SK-MEL-5 melanoma 67.2% | UACC-62 melanoma 61.6% | SK-MEL-28 melanoma 89.4%

COc1cccc(-c2nc3sccn3c2-c2ccnc(NCCN3CCCNS3(=O)=O)n2)c1
inactive: HCT-15 colon 97.1% | HT29 colon 45.2% | SNB-75 CNS 88.4% | SNB-19 CNS 127% | U251 CNS 112% | PC-3 prostate 94.4% | SK-MEL-5 melanoma 80.8% | SK-MEL-28 melanoma 44.1%
active: UACC-62 melanoma 9.99%

CCS(=O)(=O)Nc1cccc(Nc2c3cccc(C)c3nc3c(C)cccc23)c1OC
inactive: HCT-15 colon 11.1% | HT29 colon 11.3% | SNB-75 CNS 21.7% | SNB-19 CNS 38.8% | PC-3 prostate 21.4% | SK-MEL-5 melanoma 17.4% | UACC-62 melanoma 45.5% | SK-MEL-28 melanoma 56.9%
active: U251 CNS 7.01%

ClCCn1cnc2c(SCc3ccccc3Cl)ncnc21
inactive: HCT-15 colon 21.3% | HT29 colon 26.3% | SNB-75 CNS 79.2% | U251 CNS 30.4% | PC-3 prostate 38.7% | SK-MEL-5 melanoma 38.4% | UACC-62 melanoma 33.7% | SK-MEL-28 melanoma 47.3%
active: LOX IMVI melanoma 7.06%

CCCCc1nc(Cl)c(C2CC(c3ccc(S(N)(=O)=O)cc3)=NN2c2ccc(C#N)cc2)[nH]1 (stereo not drawn)
inactive: HCT-15 colon 97% | HT29 colon 100% | SNB-75 CNS 87.5% | SNB-19 CNS 84.9% | U251 CNS 76.7% | PC-3 prostate 69.4% | SK-MEL-5 melanoma 78.3% | UACC-62 melanoma 68% | SK-MEL-28 melanoma 107%

CCOC(=O)C#Cc1c(C(=O)OCC)nnn1[C@@H]1O[C@H](COC(C)=O)[C@@H](OC(C)=O)[C@H]1OC(C)=O
inactive: HCT-15 colon 44% | HT29 colon 88.9% | SNB-75 CNS 95.5% | SNB-19 CNS 93% | U251 CNS 100% | PC-3 prostate 102% | SK-MEL-5 melanoma 96.6% | UACC-62 melanoma 93.1% | SK-MEL-28 melanoma 107%

C[N+](C)(C)CCCCCCCCCC[N+](C)(C)C
inactive: HCT-15 colon 107% | SNB-75 CNS 89.3% | SNB-19 CNS 98.7% | U251 CNS 91.1% | PC-3 prostate 89.3% | SK-MEL-5 melanoma 97.4% | UACC-62 melanoma 91.7% | LOX IMVI melanoma 84.7% | SK-MEL-28 melanoma 104%

CCN(CC)CCCCCCCCNc1c2ccc(Cl)cc2nc2ccc(OC)cc12
active: HCT-15 colon -39% | SNB-75 CNS -85.6% | SNB-19 CNS -30.9% | PC-3 prostate -56.4% | SK-MEL-5 melanoma -97.7% | UACC-62 melanoma -82.1% | LOX IMVI melanoma -78.2% | SK-MEL-28 melanoma -85.8%

Clc1nnc2c3ccccc3ccn12
inactive: HCT-15 colon 99.9% | HT29 colon 113% | SNB-75 CNS 82.2% | SNB-19 CNS 110% | U251 CNS 102% | PC-3 prostate 93% | SK-MEL-5 melanoma 97.7% | UACC-62 melanoma 102% | SK-MEL-28 melanoma 119%

NNc1ccc(S(N)(=O)=O)cc1
inactive: HCT-15 colon 110% | SNB-75 CNS 89.9% | PC-3 prostate 90.2% | SK-MEL-5 melanoma 100% | LOX IMVI melanoma 86.4% | SK-MEL-28 melanoma 108%

O=c1c2cc(Br)cc(Br)c2nc(-c2ccc(Cl)cc2)n1/N=C/c1cccc(F)c1
active: SNB-75 CNS -0.938%
inactive: HCT-15 colon 75.2% | HT29 colon 62.1% | SNB-19 CNS 57.6% | U251 CNS 43.3% | PC-3 prostate 67% | SK-MEL-5 melanoma 70.9% | UACC-62 melanoma 74.6% | SK-MEL-28 melanoma 85.1%

FC(F)(F)c1cc(-c2nnc3n2N=C(Cl)CS3)cc(C(F)(F)F)c1
inactive: HCT-15 colon 96.8% | HT29 colon 113% | SNB-19 CNS 107% | PC-3 prostate 96.2% | SK-MEL-5 melanoma 98.9% | UACC-62 melanoma 101% | LOX IMVI melanoma 77.1% | SK-MEL-28 melanoma 134%

O=C(Nc1cccc(-n2ccc3c(NC(=O)c4ccccc4)nccc32)c1)c1ccc(Cl)c(Cl)c1
active: HCT-15 colon -62% | SNB-75 CNS 2.32% | SNB-19 CNS -40.3% | PC-3 prostate -60.5% | SK-MEL-5 melanoma -100% | UACC-62 melanoma -61.3% | LOX IMVI melanoma -84.4% | SK-MEL-28 melanoma -60.4%

Cc1nn(-c2ccccc2)c2nc3c(nc12)C1=NCCN1C(c1ccc(Cl)cc1)N3 (stereo not drawn)
inactive: HCT-15 colon 66.4% | HT29 colon 19% | SNB-75 CNS 62.1% | SNB-19 CNS 109% | PC-3 prostate 55.1% | SK-MEL-5 melanoma 65.6% | UACC-62 melanoma 84.8% | LOX IMVI melanoma 79.1% | SK-MEL-28 melanoma 73.3%

COc1nccc2c(Sc3ccccc3)nc(N)nc12
inactive: HCT-15 colon 100% | HT29 colon 108% | SNB-75 CNS 84.5% | SNB-19 CNS 117% | U251 CNS 110% | PC-3 prostate 84.7% | SK-MEL-5 melanoma 99.2% | UACC-62 melanoma 102% | SK-MEL-28 melanoma 106%

COc1ccc(/C=N/NC(N)=S)c(OC)n1
inactive: HCT-15 colon 86.9% | HT29 colon 93.4% | SNB-75 CNS 79.5% | SNB-19 CNS 102% | U251 CNS 95.8% | PC-3 prostate 105% | SK-MEL-5 melanoma 93.1% | UACC-62 melanoma 96.8% | SK-MEL-28 melanoma 98.5%

COc1ccc(NC(=O)Cn2c(=O)sc3c(-c4ccc(Cl)cc4)cc(-c4ccc(Cl)cc4)nc32)cc1
inactive: HCT-15 colon 93.3% | HT29 colon 82.7% | SNB-75 CNS 89.5% | SNB-19 CNS 105% | U251 CNS 103% | PC-3 prostate 95.4% | SK-MEL-5 melanoma 98.6% | UACC-62 melanoma 85.6% | SK-MEL-28 melanoma 103%
